The values that follow come from the supplement of paper PMC8007513.

The experiment deals with Trichoderma virens ATCC 9645. The experiment is described as follows: growth yield (OD600) with compound + IPBC relative to untreated control; higher = less growth inhibition. The settings on record: compound concentration: 100 uM, IPBC concentration: 200 ng/ml. The procedure, abridged:
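Spores of Trichoderma virens ATCC 9645, taken from potato dextrose agar plates grown for 7 days, were suspended at 15,000 spores ml^−1 in potato dextrose broth. In 96-well plates, 100 μl aliquots held library compounds at 100 μM final, either alone or together with a biocide at 200 ng ml^−1, and were grown at 30 °C. A BioTek EL800 read OD600 at 40 h and 72 h. Growth values are given relative to the control lacking both agents and are means of duplicate screens.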

Structures can show the parent of a compound that is named as a salt. ± gives the standard error. The campaign covered roughly 1,300 compounds. About 130 (10%) showed an effect of 50% or more. Only a selection was taken, and strong results are over-represented in it overall.

On to `CC(=O)Nc1ccc(O)cc1` [Acetaminophen] + CCCCNC(=O)OCC#CI [3-iodo-2-propynyl butylcarbamate (IPBC)], for which the growth yield came out at 105 ± 20% (40 h) and 103 ± 14% (72 h).
Taken in the same sequence, the figures for `CC(C)[N+](C)(CCOC(=O)C1c2ccccc2Oc2ccccc21)C(C)C` [Propantheline bromide] + CCCCNC(=O)OCC#CI [3-iodo-2-propynyl butylcarbamate (IPBC)] were 78.8 ± 3.2% and 89.1 ± 3.6%.
Taken in the same sequence, the figures for `CC(=O)N[C@@H](CC(C)C)C(=O)O` [N-Acetyl-L-leucine] + CCCCNC(=O)OCC#CI [3-iodo-2-propynyl butylcarbamate (IPBC)] were 86.57 ± 0.16% and 93.8 ± 2.3%.
Consider `C[C@]12CC[C@@H]3c4ccc(OS(=O)(=O)O)cc4CC[C@H]3[C@@H]1CCC2=O` [Estropipate] + CCCCNC(=O)OCC#CI [3-iodo-2-propynyl butylcarbamate (IPBC)], for which the growth yield reads like this: (40 h) 87 ± 1.6%; (72 h) 89.7 ± 2%.
Taken in the same sequence, the figures for `Oc1c(Cl)cc(Cl)c(Cl)c1Cc1c(O)c(Cl)cc(Cl)c1Cl` [Hexachlorophene] + CCCCNC(=O)OCC#CI [3-iodo-2-propynyl butylcarbamate (IPBC)] were 19.4 ± 4.8% and 80.2 ± 2.6%.
For the compound `CC(C)C(=O)OCC(=O)[C@@]12O[C@H](C3CCCCC3)O[C@@H]1C[C@H]1[C@@H]3CCC4=CC(=O)C=C[C@]4(C)[C@H]3[C@@H](O)C[C@@]12C` [Ciclesonide] + CCCCNC(=O)OCC#CI [3-iodo-2-propynyl butylcarbamate (IPBC)], the growth yield is, setting by setting: (40 h) 107 ± 6.8%; (72 h) 103 ± 5.8%.
Taken in the same sequence, the figures for `CC(C)CC(=O)N[C@H](C(=O)N[C@H](C(=O)N[C@@H](CC(C)C)[C@@H](O)CC(=O)N[C@@H](C)C(=O)N[C@@H](CC(C)C)[C@@H](O)CC(=O)O)C(C)C)C(C)C` [Pepstatin A] + CCCCNC(=O)OCC#CI [3-iodo-2-propynyl butylcarbamate (IPBC)] were 96.4 ± 11% and 103 ± 6.7%.
Taken in the same sequence, the figures for `CN[C@@H]1[C@H](O[C@H]2[C@H](O[C@H]3[C@H](O)[C@@H](O)[C@H](N=C(N)N)[C@@H](O)[C@@H]3N=C(N)N)O[C@@H](C)[C@]2(O)C=O)O[C@@H](CO)[C@H](O)[C@H]1O` [Streptomycin sulfate] + CCCCNC(=O)OCC#CI [3-iodo-2-propynyl butylcarbamate (IPBC)] were 101 ± 3.8% and 99.9 ± 1.1%.
In the case of `O=C(O)COC(=O)Cc1ccccc1Nc1c(Cl)cccc1Cl` [Aceclofenac] + CCCCNC(=O)OCC#CI [3-iodo-2-propynyl butylcarbamate (IPBC)], the growth yield is, setting by setting: (40 h) 79.9 ± 0.48%; (72 h) 95.9 ± 1.7%.
As to `Cc1ccc(Cl)c(Nc2ccccc2C(=O)O)c1Cl` [Meclofenamic acid sodium salt monohydrate] + CCCCNC(=O)OCC#CI [3-iodo-2-propynyl butylcarbamate (IPBC)], the growth yield (40 h) was determined as 71.3 ± 1.4% and the growth yield (72 h) worked out at 85.3 ± 1.8%.
On to `O=C(O)Cc1ccccc1Nc1c(Cl)cccc1Cl` [Diclofenac sodium] + CCCCNC(=O)OCC#CI [3-iodo-2-propynyl butylcarbamate (IPBC)], for which the growth yield reads like this: (40 h) 44.79 ± 0.32%; (72 h) 74.7 ± 1.5%.
As to `O=C(CCCCCCC(=O)Nc1ccccc1)NO` [Vorinostat] + CCCCNC(=O)OCC#CI [3-iodo-2-propynyl butylcarbamate (IPBC)], the growth yield came to 107 ± 9.5% (40 h) and 99.5 ± 3.9% (72 h).
Taken in the same sequence, the figures for `COc1cc2nc(N3CCN(C(=O)c4ccco4)CC3)nc(N)c2cc1OC` [Prazosin hydrochloride] + CCCCNC(=O)OCC#CI [3-iodo-2-propynyl butylcarbamate (IPBC)] were 84.82 ± 0.32% and 92.6 ± 1.1%.
Taken in the same sequence, the figures for `OCCN1CCN(CC/C=C2/c3ccccc3Sc3ccc(Cl)cc32)CC1` [Zuclopenthixol dihydrochloride] + CCCCNC(=O)OCC#CI [3-iodo-2-propynyl butylcarbamate (IPBC)] were 4.92 ± 0.16% and 3.57 ± 0.21%.
As for `CN(C)CCOC(c1ccc(Cl)cc1)c1ccccn1` (stereo not drawn) [Carbinoxamine maleate salt] + CCCCNC(=O)OCC#CI [3-iodo-2-propynyl butylcarbamate (IPBC)], the growth yield (40 h) was 103 ± 9.4% and the growth yield (72 h) was found to be 102 ± 4.9%.
On to `CN(C)CCOC1=Cc2ccccc2Sc2ccc(Cl)cc21` [Zotepine] + CCCCNC(=O)OCC#CI [3-iodo-2-propynyl butylcarbamate (IPBC)], for which the growth yield is, setting by setting: (40 h) 38.6 ± 0.16%; (72 h) 97.7%.
Taken in the same sequence, the figures for `OCCOCCN1CCN(C2=Nc3ccccc3Sc3ccccc32)CC1` [Quetiapine hemifumarate] + CCCCNC(=O)OCC#CI [3-iodo-2-propynyl butylcarbamate (IPBC)] were 72.75 ± 0.64% and 85.7 ± 3.2%.
Take `CN(C)CCC=C1c2ccccc2C=Cc2ccccc21` [Cyclobenzaprine hydrochloride] + CCCCNC(=O)OCC#CI [3-iodo-2-propynyl butylcarbamate (IPBC)]: the growth yield reads like this: (40 h) 65.1%; (72 h) 88.41 ± 0.73%.
Take `CN(C)CC/C=C1\c2ccccc2CSc2ccccc21` [Dosulepin hydrochloride] + CCCCNC(=O)OCC#CI [3-iodo-2-propynyl butylcarbamate (IPBC)]: the growth yield runs as follows: (40 h) 77.5%; (72 h) 99 ± 1.1%.
Taken in the same sequence, the figures for `CN(C)CC/C=C1/c2ccccc2Sc2ccc(Cl)cc21` [Chlorprothixene hydrochloride] + CCCCNC(=O)OCC#CI [3-iodo-2-propynyl butylcarbamate (IPBC)] were 24.5 ± 7.9% and 83.6 ± 8.9%.
Turning to `COc1ccccc1Oc1c(NS(=O)(=O)c2ccc(C(C)(C)C)cc2)nc(-c2ncccn2)nc1OCCO` [Bosentan] + CCCCNC(=O)OCC#CI [3-iodo-2-propynyl butylcarbamate (IPBC)], the growth yield reads like this: (40 h) 117 ± 2.4%; (72 h) 114 ± 5.8%.
Taken in the same sequence, the figures for `Clc1ccc2c(c1)C(N1CCNCC1)=Nc1ccccc1O2` [Amoxapine] + CCCCNC(=O)OCC#CI [3-iodo-2-propynyl butylcarbamate (IPBC)] were 81.3 ± 6% and 99.9 ± 7%.
Taken in the same sequence, the figures for `CCOC(=O)[C@@](C)(N)Cc1ccc(O)c(O)c1` [Methyldopate hydrochloride] + CCCCNC(=O)OCC#CI [3-iodo-2-propynyl butylcarbamate (IPBC)] were 110 ± 6% and 106 ± 6.2%.
Taken in the same sequence, the figures for `CC12CC3CC(C)(C1)CC(N)(C3)C2` [Memantine Hydrochloride] + CCCCNC(=O)OCC#CI [3-iodo-2-propynyl butylcarbamate (IPBC)] were 109 ± 3% and 108 ± 4.2%.
